{"source": "PubChem BioAssay AID624483", "about": "(NMMLSC, 2012)", "note": "Out of some 360,000 compounds screened, about 11,000 (3.1%) were called active. Not shown: some 2% with an inconclusive outcome. The entries come from a sample that favours actives as a whole. Values without a mark were called inactive. Cut-off read from the data, not from the text of the source: active = fluorescence intensity above about 16000; inconclusive = no clear call, values can overlap the other calls; inactive = below that."}
{"assay": "compound fluorescence in toxin protease inhibitor counterscreen, primary screen, artefact control for toxin protease inhibitor project, biochemical, multiplex microsphere, HTS (AID 624483)", "settings": "compound autofluorescence counterscreen, microsphere flow cytometry; active compounds read high"}
{"compound": "COc1ccc(NC(=O)c2sc(=O)n(Cc3ccc(S(=O)(=O)N(C)C)cc3)c2C)cc1", "fluorescence intensity": 5230}
{"compound": "CC(=O)c1cccc(-c2cnc3c(NC=O)cc(-c4ccc(N(C)C)cc4)cn23)c1", "fluorescence intensity": 3260}
{"compound": "CCc1sc(C(=O)N2CCN(CC(=O)Nc3cccc(F)c3)CC2)cc1C", "fluorescence intensity": 3730}
{"compound": "O=C1CCCC(O)=C1N=Nc1ccc2ncsc2c1", "fluorescence intensity": 2580}
{"compound": "Cc1ccc(-n2c(SCC(=O)Nc3ccc4c(c3)OCO4)nnc2-c2ccccn2)cc1", "fluorescence intensity": 9860}
{"compound": "COc1cccc(CN(C)C(=O)CC[C@H]2O[C@@H](n3cnc4c(NC(=O)c5ccccc5)ncnc43)[C@H](O)[C@@H]2O)c1", "fluorescence intensity": 5840}
{"compound": "O=C(NCc1ccccc1Cl)C1CCN(S(=O)(=O)c2cccc3nonc23)CC1", "fluorescence intensity": 3550}
{"compound": "COc1ccc(Cn2c(=O)oc3ccccc32)cc1", "fluorescence intensity": 2890}
{"compound": "O=C(NC1CCCC1)C1c2ccccc2OCC(=O)N1CC(F)(F)F", "note": "(configuration not stated)", "fluorescence intensity": 6700}
{"compound": "c1ccc(COc2ccccc2CNCc2cccnc2)cc1", "fluorescence intensity": 7500}
{"compound": "NC(=O)Cc1ccc2sc(-c3ccccc3)nc2c1", "fluorescence intensity": 2610}
{"compound": "Cc1nc2c(OCc3ccc(Cl)cc3)cccn2c1N(C)Cc1cccs1", "fluorescence intensity": 3830}
{"compound": "CS(=O)(=O)N(CC(=O)N1CCN(Cc2ccccc2)CC1)c1ccc2c(c1)OCCO2", "fluorescence intensity": "23300 (active)"}
{"compound": "CCC(C(=O)Nc1ncccn1)(C(F)(F)F)C(F)(F)F", "fluorescence intensity": 3150}
{"compound": "CCCNC(=O)C1(C)CCN1C(=O)C1(c2ccccc2)CC1", "note": "(configuration not stated)", "fluorescence intensity": 3570}
{"compound": "O=S(=O)(NCCc1ccncc1)c1ccccc1", "fluorescence intensity": 3020}
{"compound": "COc1ccc(-c2ccc(C(=O)NC(C)C)c3occc23)c(C)c1", "fluorescence intensity": 3110}
{"compound": "Cc1nnsc1S(=O)(=O)Cc1ccccc1Cl", "fluorescence intensity": "22200 (active)"}
{"compound": "COc1ccc2ccccc2c1CNc1nnnn1C", "fluorescence intensity": 4610}
{"compound": "Cc1ccc(NS(=O)(=O)c2cc3c(cc2Br)NC(=O)CO3)cc1C", "fluorescence intensity": 2960}
{"compound": "COCCNc1ncnc2c1ncn2[C@H]1CN(CCN2CCOCC2)C[C@@H](CO)O1", "fluorescence intensity": 3590}
{"compound": "CCN1C(=O)[C@H]2[C@@H](c3ccc(C(F)(F)F)cc3)N[C@]3(CCCN(Cc4ccc(Br)cc4)C3=O)[C@H]2C1=O", "fluorescence intensity": 3620}
{"compound": "CC(C)c1nc(-c2ccccn2)no1", "fluorescence intensity": "21700 (active)"}
{"compound": "CN(C)Cc1c(O)ccc2occ(C(O)c3ccccc3)c12", "note": "(configuration not stated)", "fluorescence intensity": 2380}
{"compound": "Cc1ccc(NC(=O)C2CCN(S(=O)(=O)c3ccc4c(c3)NC(=O)CO4)CC2)cc1C", "fluorescence intensity": 6240}
{"compound": "O=C(c1cc(S(=O)(=O)N2CCOCC2)ccc1Cl)N1CCOCC1", "fluorescence intensity": 5390}
{"compound": "O=C(Nc1ccc(Cl)c(C(F)(F)F)c1)C1Cc2c(-c3ccccc3Oc3ccccc3)ccnc2O1", "note": "(configuration not stated)", "fluorescence intensity": 3930}
{"compound": "Cc1ccc(Cn2c(=N)c(S(=O)(=O)c3ccc(C)cc3)cc3c(=O)n4ccccc4nc32)cc1", "fluorescence intensity": 4390}
{"compound": "Cn1c(=O)oc2cc(S(=O)(=O)NCCC(=O)NCc3ccccc3Cl)ccc21", "fluorescence intensity": 4110}
{"compound": "NS(=O)(=O)c1ccc(NS(=O)(=O)/C=C/c2ccccc2)cc1", "fluorescence intensity": 7650}
{"compound": "CCOC(=O)N1CCN(c2c(NCCCN3CCCC(C)C3)c(=O)c2=O)CC1", "note": "(configuration not stated)", "fluorescence intensity": 4370}
{"compound": "O=C1COc2ccc(NC(=O)N3CCN(c4ccc(F)cc4)CC3)cc2N1", "fluorescence intensity": "22400 (active)"}
{"compound": "CCc1nc2ccc(C(=O)Nc3cccc(OC)c3)cn2c1N(CCC(C)C)CCN(C)C", "fluorescence intensity": 3940}
{"compound": "Cc1ccc(NS(=O)(=O)c2ccc(-c3coc(C)n3)cc2)c(C)c1", "fluorescence intensity": 5350}
{"compound": "CCOc1ccc(/C=C(/C#N)c2nnc(N3CCOCC3)n2-c2ccccc2)cc1OC", "fluorescence intensity": 3950}
{"compound": "C=CCn1c(SCCOc2ccc(OC)cc2)nnc1C(NC(=O)c1ccc(OC)cc1)C(C)C", "note": "(configuration not stated)", "fluorescence intensity": "24400 (active)"}
{"compound": "CN1C(=O)CC(N2CCN(c3ccccn3)CC2)C1=O", "note": "(configuration not stated)", "fluorescence intensity": "20700 (active)"}
{"compound": "OC[C@@H]1CN(Cc2ccncc2)C[C@H](n2cnc3c(N4CCN(c5ccccc5)CC4)ncnc32)O1", "fluorescence intensity": 3810}
{"compound": "COc1ccccc1C1=CC(=O)CCC1", "fluorescence intensity": 3790}
{"compound": "CC(=O)c1ccc(-c2cnc3c(NC=O)cc(-c4cccc(NS(C)(=O)=O)c4)cn23)cc1", "fluorescence intensity": 4010}
{"compound": "CC(=NCC1CCCO1)c1c(O)[nH]c(=O)[nH]c1=O", "note": "(configuration not stated)", "fluorescence intensity": 2530}
{"compound": "COc1cccc(-n2c(=O)c3c(C)c(C(=O)N(C)C)sc3n(CC(=O)NCCc3ccc(OC)c(OC)c3)c2=O)c1", "fluorescence intensity": 4050}
{"compound": "CCCCn1nnnc1C1(C)CCC(=O)N1Cc1ccc(OC)c(OC)c1", "note": "(configuration not stated)", "fluorescence intensity": 5290}
{"compound": "COc1cccc(-c2ccc3c(c2)N(Cc2ccccc2OC)C(=O)C(C)S3)c1", "note": "(configuration not stated)", "fluorescence intensity": 4210}
{"compound": "C=CCSc1nc(Cc2ccc(Cl)cc2)nc2ccccc12", "fluorescence intensity": "23600 (active)"}
{"compound": "O=C(CSc1nc2ccccc2o1)N1CCN(c2ccccc2)CC1", "fluorescence intensity": 2560}
{"compound": "O=C(CC1NCCNC1=O)Nc1cc(Cl)cc(Cl)c1", "note": "(configuration not stated)", "fluorescence intensity": 7460}
{"compound": "CCN(CC(=O)NC(=O)NCc1ccccc1)Cc1nc2ccccc2c(=O)[nH]1", "fluorescence intensity": 4790}
{"compound": "CCC1(C)Cc2c(sc3[nH]c(=S)n(Cc4ccccc4)c(=O)c23)CO1", "note": "(configuration not stated)", "fluorescence intensity": 2880}
{"compound": "COc1cccc(NC(=O)N2CCC(NC(=O)C(Cc3cccc(C)c3)NC(C)=O)CC2)c1", "note": "(configuration not stated)", "fluorescence intensity": 3850}
{"compound": "CC12CCC(C(=O)N(CCC#N)CCC#N)(CC1=O)C2(C)C", "note": "(configuration not stated)", "fluorescence intensity": "20400 (active)"}
{"compound": "CCCCCCSc1nsc(N)n1", "fluorescence intensity": 6410}
{"compound": "O=C1c2ccccc2C(c2nc3ccccc3[nH]2)N1c1ccccc1", "note": "(configuration not stated)", "fluorescence intensity": 6040}
{"compound": "Cn1c(=O)cc(OCCCC(=O)N2CCN(c3ccccn3)CC2)c2ccccc21", "fluorescence intensity": "19100 (active)"}
{"compound": "COc1ccc2c(c1)CCc1c(C(=O)N3CCc4ccccc4C3)noc1-2", "fluorescence intensity": "21600 (active)"}
{"compound": "COc1ccc(C(=O)NCc2nnc(SCCOc3ccccc3)n2C)cc1", "fluorescence intensity": 5100}
{"compound": "COc1cccc(C2/C(=C(/O)c3ccc(F)cc3)C(=O)C(=O)N2CCN(C)C)c1", "note": "(configuration not stated)", "fluorescence intensity": 4550}
{"compound": "CCOc1ncccc1C(=O)OCC(=O)N1c2ccccc2CC1C", "note": "(configuration not stated)", "fluorescence intensity": 3090}
{"compound": "COc1ccc(S(=O)(=O)N2CCC(C(=O)N3CCCC3)CC2)cc1C", "fluorescence intensity": 2980}
{"compound": "O=C(CCl)Nc1ccc(Sc2ccc(NC(=O)CCl)cc2)cc1", "fluorescence intensity": 4330}
{"compound": "COCCn1nnnc1CN1CCC(NC(=O)Nc2cccc(OC)c2)CC1", "fluorescence intensity": "24600 (active)"}
{"compound": "CC(=O)Nc1ccc(S(=O)(=O)N2CCN(S(=O)(=O)c3cccs3)CC2)cc1", "fluorescence intensity": 6050}
